DAX1 inh-1 – blocks DAX1 repression of SF-1 activated StAR promoter | AID 652010 | inhibition, % at 6.8 µM | 1.1% of 370,000 active | HEK293T StAR-luciferase reporter, SF-1/DAX-1 repression relief;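 active = inhibition above the mean over all tested compounds plus 3 SD, cut at about 3.6% in these data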;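 also: 0% = DAX-1 cells with DMSO and 100% = cells lacking DAX-1 with DMSO; higher inhibition means more luminescence from relief of DAX-1 repression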
DAX1 inh-2 – inhibitors of human orphan nuclear receptor DAX1 (NR0B1). AID 504766. P51843. inhibition, % at 6.75 µM. HEK293 Gal4-DAX1 luciferase reporter, luminescence. 0.99% of 340,000 active;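 active = inhibition above the mean over all tested compounds plus 3 SD, cut at about 4.2% in these data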;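 also: 0% = DAX1-transfected cells with DMSO and 100% = empty-vector control cells with DMSO; inhibition shows as a rise in luminescence from relieved DAX1 repression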
Target sequence (P51843 207-470 limits assumed): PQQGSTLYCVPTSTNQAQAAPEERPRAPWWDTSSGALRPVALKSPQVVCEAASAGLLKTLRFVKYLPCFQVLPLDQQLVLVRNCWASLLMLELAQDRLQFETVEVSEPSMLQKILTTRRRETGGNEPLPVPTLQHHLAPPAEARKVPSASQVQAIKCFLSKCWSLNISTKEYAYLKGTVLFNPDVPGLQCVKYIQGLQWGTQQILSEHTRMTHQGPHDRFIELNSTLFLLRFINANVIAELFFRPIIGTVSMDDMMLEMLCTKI
hcDAF12 agonist – activators of H. contortus DAF-12 nuclear receptor. HEK293 hcDAF-12 lit1-tk-luc reporter, luminescence; 0% DMSO, 100% Δ7-dafachronic acid. activation, % at 6.8 µM. 1.4% of 370,000 active. AID 652067;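 active = activation above the mean of all tested compounds plus 3 SD, cut at about 5.5% in these data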;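 also: 100% = response to 3 µM Δ7-dafachronic acid high control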
SMARCA2 act – SMARCA2 function activation, primary screen; activation, % at 9.1 µM; 1% of 370,000 active; MG213 cells, MMTV-luciferase reporter, dexamethasone, overnight; in the data active = activation above about 7.8%;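 also: 0% = vehicle wells and 100% = reference activator wells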
hgDAF-12 ag – activates the H. glycines DAF-12 receptor ligand-binding domain; AID 687014; activation, % at 6.8 µM; 1.8% of 370,000 active; HEK293 GAL4-hgDAF12 UAS-luciferase reporter, agonist luminescence; normalized to butyrate control;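 active = activation above a cutoff set at the mean of all screened compounds plus 3 SD, cut at about 10% in these data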;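 also: 0% = DMSO wells and 100% = sodium butyrate wells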
ssDAF-12 act – S. stercoralis DAF-12 activation, primary screen. HEK293 ssDAF-12/GRIP1 lit1-tk-luc reporter, luminescence; % of 3 µM dafachronic acid response. activation, % at 6.8 µM. 1% of 370,000 active;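 active = activation above the mean over all tested compounds plus 3 SD, cut at about 0.9% in these data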;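 also: 0% = DMSO-only wells and 100% = 3 µM delta7-dafachronic acid wells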
Active calls of the source: *; / = no result shown. An excerpt weighted towards active compounds, which were near 4.8% of everything screened.

SMILES	DAX1 inh-1	DAX1 inh-2	hcDAF12 agonist	SMARCA2 act	hgDAF-12 ag	ssDAF-12 act
N/C(=N/OC(=O)c1cccc([N+](=O)[O-])c1)c1cccc([N+](=O)[O-])c1	-0.5	-0.6	-1.6	-1.5	1.0	-1.6
O=C1C(Cl)=C(N2CCOCC2)C(=O)N1CCc1ccccc1	1.4	1.9	4.0	2.3	10.7*	-0.1
O=C(CSc1ccc(Cl)cc1)Nc1nnc(-c2cccc([N+](=O)[O-])c2)s1	-0.8	0.1	0.2	0.5	-1.0	-0.6
Cc1oc(-c2ccc(Cl)cc2)cc1C(=O)O	0.5	5.5*	1.3	4.0	3.4	-0.3
O=C(CSc1nnc(-c2cccnc2)o1)c1cc2ccccc2oc1=O	1.0	0.7	3.4	0.4	12.3*	-0.7
O=C(CN1C(=O)C2CCCCC2C1=O)OCn1nnc2ccccc2c1=O (centres undefined)	-0.4	6.4*	0.6	0.3	0.8	-1.8
CC(C)CSc1nnc(N)s1	1.3	2.6	-1.2	2.8	0.4	-0.6
COc1cccc(C(=O)N2CCN(Cc3ccccc3C(F)(F)F)CC2)c1	-0.9	-1.0	-2.0	1.6	-2.8	-1.6
O=C(O)c1cccc2c(-c3ccccc3)c(-c3ccccc3)[nH]c12	-0.2	-0.9	0.1	-0.8	-2.6	-0.8
COc1ccc(NC(=S)N/N=C/c2ccc(F)cc2)cc1OC	1.9	-0.4	-0.2	2.8	11.2*	-1.3
COc1ccc2c(c1OC)C(=O)N(c1ccccn1)C2	2.0	0.5	5.8*	5.8	12.8*	1.3*
CCC(=O)Nc1ccc(CCC(=O)N2CCCC2)cc1	0.0	5.5*	0.1	2.2	0.4	-0.8
COc1cccc(C(=O)Nc2cccc(NC(=O)c3cccs3)c2)c1	-0.3	-1.4	-0.2	-1.1	-0.4	-1.5
CC(=O)Nc1ccccc1C(F)(F)F	-0.1	4.3*	-0.2	0.6	0.8	-0.8
Cc1ccc(C(=O)C(C)OC(=O)Cc2c[nH]c3ccccc23)cc1 (centres undefined)	0.2	0.5	2.9	1.5	-2.6	0.9*
Oc1ccc2[nH]cc(-c3cccs3)c2c1-c1ccccc1	-0.2	/	0.0	-3.4	-3.2	-0.6
C#CCn1c(C)cc(C)c(S(=O)(=O)c2ccccc2)c1=O	2.8	2.8	2.2	2.6	11.1*	-1.2
Cc1cc(O)c(C(=O)/C=C/c2ccccc2)c(=O)o1	0.2	0.1	1.1	-2.1	2.1	-0.5
CC(C)(C)C(=O)NC(=O)Nc1ccccc1C(F)(F)F	0.1	2.3	-0.9	-1.8	-1.4	-1.0
CCn1c(CSc2nnc(-c3ccncc3)n2C)nc2cc(C(=O)O)ccc21	-0.1	0.2	-2.0	-1.2	0.6	-0.4
Nc1nc2ccccc2n1/N=C/c1ccc(Br)cc1	2.5	1.5	3.3	5.4	12.0*	-0.5
O=c1cc(-c2ccccc2)oc2ccc(Br)cc12	1.5	0.6	2.7	7.8*	6.3	0.0
Oc1ccccc1C1=Nc2nc3ccccc3n2C(c2ccccc2)C1 (centres undefined)	1.7	1.1	4.4	5.5	13.1*	0.8
COC(=O)c1ccc(/C=N/OCC(=O)NCCc2ccc(OC)c(OC)c2)cc1	-0.1	0.9	-1.8	-1.9	-2.9	-1.6
O[C@@H]1C[C@H](c2ccc(Cl)cc2)N(Cc2cccs2)C[C@H]1n1cc(C2CC2)nn1	-0.2	0.0	-2.5	-5.6	-1.5	-0.6
SMILES	DAX1 inh-1	DAX1 inh-2	hcDAF12 agonist	SMARCA2 act	hgDAF-12 ag	ssDAF-12 act
Cc1ccc(NC(=O)c2cccc(F)c2)cc1S(=O)(=O)N1CCCCCC1	-1.7	-0.9	-3.4	-5.2	0.5	-1.3
COCCOc1ccc(C(F)(F)F)cc1NC(=O)COC(=O)c1cc([N+](=O)[O-])ccc1N1CCOCC1	-0.9	-0.7	-4.3	-0.3	-3.9	-1.5
Cc1ccc(NC(C(=O)c2ccccc2)c2ccccc2)cc1 (centres undefined)	-3.0	1.9	1.9	-2.2	-4.0	-0.2
CC(=O)Cn1cnc2sc(-c3ccccc3)cc2c1=O	2.3	0.8	2.8	2.8	10.8*	-0.8
COc1ccc(S(=O)(=O)NCc2ccco2)cc1C(=O)N1CCCCC1	-0.3	5.0*	-2.0	3.6	1.5	-1.4
Cc1ccc2nc(CCCc3nc4ccc(C)cc4[nH]3)[nH]c2c1	-0.9	0.2	-2.4	-1.5	-4.3	-0.9
O=C(CN1CCN(c2ncccn2)CC1)N(Cc1ccccc1)c1ccc(F)cc1	0.2	-1.2	0.3	2.2	-2.2	-1.7
O=C(Nc1cccc(Cl)c1)c1ccccc1	0.1	0.9	0.1	2.8	8.7	-0.9
Cn1cccc1C(=O)C(=O)Nc1ccccc1C(F)(F)F	2.1	4.4*	-0.3	3.1	4.1	-1.3
O=C(Nc1cccc(C(=O)N2CCOCC2)c1)c1ccccc1Br	-0.7	-0.5	0.2	0.8	-2.4	-1.1
CN(C)c1ccc(C(=O)c2ccccc2)cc1	0.2	1.0	1.5	7.7	9.3	2.0*
Cc1cc(C)c2c(c1)N[C@H](c1cccs1)[C@@H]1CCO[C@H]21	-0.5	1.4	-2.1	-1.1	1.1	-1.1
O=C(CSCC(=O)NCc1ccco1)NCc1ccco1	-0.8	0.5	-1.8	0.3	-0.4	-0.8
CC(=O)Nc1cc(-c2cccc(F)c2)cn2c(-c3ccc(F)c(Cl)c3)cnc12	4.5*	/	-0.2	-1.7	-1.6	-1.2
COc1ccc(NC(=O)CSCC(=O)NCc2ccco2)cc1	4.3*	3.0	-1.0	-0.2	-2.5	-0.5
Cc1cc(C(=O)CN2C(=O)NC3(CCCCC3)C2=O)c(C)n1Cc1ccc2c(c1)OCO2	0.1	0.8	-1.3	-2.2	7.9	-0.8
O=C(CS(=O)(=O)Cc1ccccc1)Nc1ccc(Br)cc1F	0.1	-0.4	-0.3	-1.4	-0.7	-1.3
O=C(CNS(=O)(=O)c1cccs1)N1CCCCC1	-0.3	0.2	-0.4	0.2	-0.2	-0.6
CCN(CC(=O)Nc1c(F)cccc1F)C(=O)CCCN1C(=O)c2cccc3cccc(c23)C1=O	0.7	0.5	1.1	-0.2	-1.7	-1.4
N#CCC(=O)N1CCN(C=O)CC1	-0.9	4.7*	-1.6	-1.0	-1.0	-1.6
CC(=O)c1ccc(OCc2cc(C(=O)NC3CCCCC3)no2)cc1	3.6*	0.8	0.9	2.3	6.9	-0.4
Cc1cccc(S(=O)(=O)NNC(=O)c2cc(-c3ccc(F)cc3)nc3ccccc23)c1	0.5	4.3*	-2.3	-6.8	3.4	-1.4

Screens from PubChem.
